# This is part of a sample that, as a whole, favours compounds with a hit. Of some 79,000 tested, about 15% had one in any assay. Values without a mark were called inactive. Calls of active or inactive are those of the source. No stated cut-off is given here; in the data, active means growth inhibition above about 70%; inactive means the rest.
# Assays:
# [1] = NCI Yeast Anticancer Drug Screen. Data for the mec2-1 strain (AID 157); conditions: S. cerevisiae mec2-1 strain, active compounds read high
# Method in brief: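 Readout is yeast growth inhibition, normalised to vehicle-treated controls, in the mec2-1 strain exposed to compound.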
# [2] = NCI Yeast Anticancer Drug Screen. Data for the rad14 strain (AID 159);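 further: 0% = growth of vehicle-treated control cultures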; conditions: S. cerevisiae rad14 strain growth inhibition, active compounds read high
# Method in brief: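 Yeast cells carrying a defined DNA-repair defect were exposed to compounds, and growth inhibition was calculated relative to vehicle-treated control cultures.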
# [3] = NCI Yeast Anticancer Drug Screen. Data for the sgs1 mgt1 strain (AID 161);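 further: 0% = growth of cultures given vehicle only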; conditions: S. cerevisiae sgs1 mgt1 strain, active compounds read high
# Method in brief: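 Percent growth inhibition was derived by comparing compound-exposed mutant yeast with vehicle-exposed cultures. The strain carries alterations in DNA damage repair.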
# [4] = NCI Yeast Anticancer Drug Screen. Data for the CLN2oe strain (AID 163);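 further: 0% = growth of vehicle-only control cultures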; conditions: S. cerevisiae CLN2oe strain, active compounds read high
# Method in brief: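 Values reflect how much compound exposure reduced yeast growth, referenced to vehicle-exposed cells. Assay organism is a strain with a defined genetic change affecting cell-cycle control.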
# [5] = NCI Yeast Anticancer Drug Screen. Data for the cln2 rad14 strain (AID 165);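 further: 0% = growth equal to vehicle treated cultures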; conditions: S. cerevisiae cln2 rad14 strain, active compounds read high
# Method in brief: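 Relative to vehicle controls, growth inhibition of compound-treated cln2 rad14 yeast was recorded.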
# [6] = NCI Yeast Anticancer Drug Screen. Data for the bub3 strain (AID 167); conditions: S. cerevisiae bub3 mutant strain, active compounds read high
# Method in brief: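 Compounds were applied to a genetically altered yeast strain carrying a cell-cycle control defect. Growth inhibition was scored against vehicle-treated controls.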
# [7] = NCI Yeast Anticancer Drug Screen. Data for the wt2 strain (AID 169);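 further: 0% = growth of vehicle-treated yeast cultures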; conditions: S. cerevisiae wt2 strain growth inhibition, active compounds read high
# Method in brief: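 Values express reduction in yeast growth under compound treatment, referenced to vehicle-treated cells.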
# [8] = NCI Yeast Anticancer Drug Screen. Data for the mlh1 strain (AID 171);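 further: 0% = growth of vehicle-treated control cultures of the same strain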; conditions: S. cerevisiae mlh1 strain growth inhibition, active compounds read high
# Method in brief: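 Steps: expose the defined-mutant yeast strain to compound; expose a parallel culture to vehicle; measure growth; express compound effect as inhibition relative to the vehicle culture.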
# [9] = NCI Yeast Anticancer Drug Screen. Data for the sgs1 strain (AID 173);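 further: 0% = growth of vehicle-only control cultures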; conditions: S. cerevisiae sgs1 mutant, active compounds read high
# Method in brief: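 Treat defined-mutant yeast with compound; measure growth; calculate inhibition relative to vehicle-treated cells.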
# [10] = NCI Yeast Anticancer Drug Screen. Data for the mlh1 rad18 strain (AID 175); conditions: S. cerevisiae mlh1 rad18 strain growth inhibition, active compounds read high
# Method in brief: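 Test agents were incubated with a yeast strain of defined genotype (DNA damage repair defect). Inhibition of growth was derived by comparison with vehicle-exposed cultures.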
# [11] = NCI Yeast Anticancer Drug Screen. Data for the rad18 strain (AID 177); conditions: S. cerevisiae rad18 mutant growth inhibition, active compounds read high
# Method in brief: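 A genetically defined yeast mutant impaired in DNA damage repair was treated with test compounds, then its growth was measured against cultures receiving vehicle alone.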
# [12] = NCI Yeast Anticancer Drug Screen. Data for the rad52 strain (AID 147);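 further: 0% = growth of vehicle-treated control cultures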; conditions: S. cerevisiae rad52 mutant growth inhibition, active compounds read high
# Method in brief: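 Screen used a yeast mutant impaired in DNA repair. After compound exposure, growth was measured. Values reflect inhibition compared with vehicle-treated cells.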
# [13] = NCI Yeast Anticancer Drug Screen. Data for the wt1 strain (AID 149);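 further: 0% = growth of vehicle-treated wt1 cultures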; conditions: S. cerevisiae wt1 strain (SPY 50644) growth inhibition, active compounds read high
# Method in brief: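 Yeast wt1 strain exposed to compounds; growth inhibition measured relative to vehicle-treated controls.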
# [14] = NCI Yeast Anticancer Drug Screen. Data for the rad50EPP+ strain (AID 151);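 further: 0% = growth of vehicle-treated control cultures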; conditions: S. cerevisiae rad50 mutant strain, active compounds read high
# Method in brief: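 Exposing the rad50EPP+ strain to each compound, growth was compared with vehicle-only cultures to give inhibition.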
# [15] = NCI Yeast Anticancer Drug Screen. Data for the mgt1 strain (AID 153); conditions: S. cerevisiae mgt1 mutant growth inhibition, active compounds read high
# Method in brief: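 Genetically defined yeast (mgt1) treated with compound; inhibition of growth expressed against vehicle-treated controls.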
# [16] = NCI Yeast Anticancer Drug Screen. Data for the rad50 strain (AID 155);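 further: 0% = growth of vehicle-only cultures of the same strain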; conditions: S. cerevisiae rad50 strain growth inhibition, active compounds read high
# Method in brief: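 Yeast carrying a defined DNA repair defect were exposed to test compounds, and growth was compared with vehicle-treated controls to give percent inhibition.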
# [17] = at 5.0 µM (retest, dose inferred, filed as 0.5)
# [18] = at 50.0 µM (retest, dose inferred, filed as 5.0)
structure (smiles),measurement,setting,value
CCN(CC)Cc1cc(Nc2c3ccccc3nc3c2[nH]c2ccccc23)cc(CN(CC)CC)c1O,growth inhibition,[1]; [17],-2%
same,growth inhibition,[1]; at 11.0 µM,-1%
same,growth inhibition,[1]; at 33.0 µM,2%
same,growth inhibition,[1]; [18],15%
same,growth inhibition,[1]; at 50.0 µM,21.3%
same,growth inhibition,[1]; at 100.0 µM,5%
same,growth inhibition,[2]; at 1.2 µM,-1%
same,growth inhibition,[2]; at 3.7 µM,-3%
same,growth inhibition,[2]; at 11.0 µM,-1%
same,growth inhibition,[2]; at 33.0 µM,2%
same,growth inhibition,[2]; at 100.0 µM,8%
same,growth inhibition,[3]; [17],-5%
same,growth inhibition,[3]; [18],1%
same,growth inhibition,[3]; at 50.0 µM,-10.1%
same,growth inhibition,[4]; at 1.2 µM,-5%
same,growth inhibition,[4]; at 3.7 µM,-3%
same,growth inhibition,[4]; at 11.0 µM,1%
same,growth inhibition,[4]; at 33.0 µM,3%
same,growth inhibition,[4]; at 100.0 µM,7%
same,growth inhibition,[5]; [17],48%
same,growth inhibition,[5]; [18],61%
same,growth inhibition,[5]; at 50.0 µM,66%
same,growth inhibition,[6]; at 1.2 µM,-2%
same,growth inhibition,[6]; at 3.7 µM,-4%
same,growth inhibition,[6]; [17],16%
same,growth inhibition,[6]; at 11.0 µM,-3%
same,growth inhibition,[6]; at 33.0 µM,-3%
same,growth inhibition,[6]; [18],38%
same,growth inhibition,[6]; at 50.0 µM,-10.2%
same,growth inhibition,[6]; at 100.0 µM,0%
same,growth inhibition,[7]; at 1.2 µM,-1%
same,growth inhibition,[7]; at 3.7 µM,-2%
same,growth inhibition,[7]; at 11.0 µM,-4%
same,growth inhibition,[7]; at 33.0 µM,-2%
same,growth inhibition,[7]; at 100.0 µM,1%
same,growth inhibition,[8]; at 1.2 µM,1%
same,growth inhibition,[8]; at 3.7 µM,2%
same,growth inhibition,[8]; at 11.0 µM,1%
same,growth inhibition,[8]; at 33.0 µM,1%
same,growth inhibition,[8]; at 100.0 µM,7%
same,growth inhibition,[9]; at 1.2 µM,6%
same,growth inhibition,[9]; at 3.7 µM,3%
same,growth inhibition,[9]; at 11.0 µM,-2%
same,growth inhibition,[9]; at 33.0 µM,-2%
same,growth inhibition,[9]; at 100.0 µM,0%
same,growth inhibition,[10]; [17],13%
same,growth inhibition,[10]; [18],16%
same,growth inhibition,[10]; at 50.0 µM,-11.6%
same,growth inhibition,[11]; at 1.2 µM,16%
same,growth inhibition,[11]; at 3.7 µM,9%
same,growth inhibition,[11]; at 11.0 µM,-2%
same,growth inhibition,[11]; at 33.0 µM,-11%
same,growth inhibition,[11]; at 100.0 µM,-7%
CCCCc1nnc(NS(=O)(=O)c2ccc(C)cc2)s1,growth inhibition,[12]; at 1.2 µM,-14%
same,growth inhibition,[12]; at 3.7 µM,-20%
same,growth inhibition,[12]; at 11.0 µM,-3%
same,growth inhibition,[12]; at 33.0 µM,37%
same,growth inhibition,[12]; at 100.0 µM,83% (active)
same,growth inhibition,[13]; at 1.2 µM,-35%
same,growth inhibition,[13]; at 3.7 µM,-32%
same,growth inhibition,[13]; at 11.0 µM,-18%
same,growth inhibition,[13]; at 33.0 µM,19%
same,growth inhibition,[13]; at 100.0 µM,84% (active)
same,growth inhibition,[14]; at 1.2 µM,-29%
same,growth inhibition,[14]; at 3.7 µM,-34%
same,growth inhibition,[14]; at 11.0 µM,-30%
same,growth inhibition,[14]; at 33.0 µM,-21%
same,growth inhibition,[14]; at 100.0 µM,-35%
same,growth inhibition,[15]; at 1.2 µM,-25%
same,growth inhibition,[15]; at 3.7 µM,-28%
same,growth inhibition,[15]; at 11.0 µM,-12%
same,growth inhibition,[15]; at 33.0 µM,25%
same,growth inhibition,[15]; at 100.0 µM,85% (active)
same,growth inhibition,[16]; at 1.2 µM,-15%
same,growth inhibition,[16]; at 3.7 µM,-13%
same,growth inhibition,[16]; [17],48%
same,growth inhibition,[16]; at 11.0 µM,0%
same,growth inhibition,[16]; at 33.0 µM,45%
same,growth inhibition,[16]; [18],94% (active)
same,growth inhibition,[16]; at 50.0 µM,72% (active)
same,growth inhibition,[16]; at 100.0 µM,86% (active)
same,growth inhibition,[1]; at 1.2 µM,-21%
same,growth inhibition,[1]; at 3.7 µM,-19%
same,growth inhibition,[1]; [17],70% (active)
same,growth inhibition,[1]; at 11.0 µM,-3%
same,growth inhibition,[1]; at 33.0 µM,31%
same,growth inhibition,[1]; [18],94% (active)
same,growth inhibition,[1]; at 50.0 µM,50.3%
same,growth inhibition,[1]; at 100.0 µM,81% (active)
same,growth inhibition,[2]; at 1.2 µM,-51%
same,growth inhibition,[2]; at 3.7 µM,-45%
same,growth inhibition,[2]; at 11.0 µM,-34%
same,growth inhibition,[2]; at 33.0 µM,6%
same,growth inhibition,[2]; at 100.0 µM,82% (active)
same,growth inhibition,[3]; [17],-24%
same,growth inhibition,[3]; [18],31%
same,growth inhibition,[3]; at 50.0 µM,72% (active)
same,growth inhibition,[4]; at 1.2 µM,0%
same,growth inhibition,[4]; at 3.7 µM,2%
same,growth inhibition,[4]; at 11.0 µM,15%
same,growth inhibition,[4]; at 33.0 µM,20%
same,growth inhibition,[4]; at 100.0 µM,87% (active)
same,growth inhibition,[5]; [17],35%
same,growth inhibition,[5]; [18],56%
same,growth inhibition,[5]; at 50.0 µM,49.5%
same,growth inhibition,[6]; at 1.2 µM,-4%
same,growth inhibition,[6]; at 3.7 µM,9%
same,growth inhibition,[6]; [17],27%
same,growth inhibition,[6]; at 11.0 µM,15%
same,growth inhibition,[6]; at 33.0 µM,47%
same,growth inhibition,[6]; [18],61%
same,growth inhibition,[6]; at 50.0 µM,68.2%
same,growth inhibition,[6]; at 100.0 µM,85% (active)
same,growth inhibition,[7]; at 1.2 µM,-28%
same,growth inhibition,[7]; at 3.7 µM,-22%
same,growth inhibition,[7]; at 11.0 µM,-10%
same,growth inhibition,[7]; at 33.0 µM,20%
same,growth inhibition,[7]; at 100.0 µM,80% (active)
same,growth inhibition,[8]; at 1.2 µM,-32%
same,growth inhibition,[8]; at 3.7 µM,-43%
same,growth inhibition,[8]; at 11.0 µM,-24%
same,growth inhibition,[8]; at 33.0 µM,23%
same,growth inhibition,[8]; at 100.0 µM,74% (active)
same,growth inhibition,[9]; at 1.2 µM,-13%
same,growth inhibition,[9]; at 3.7 µM,-22%
same,growth inhibition,[9]; at 11.0 µM,-6%
same,growth inhibition,[9]; at 33.0 µM,31%
same,growth inhibition,[9]; at 100.0 µM,80% (active)
same,growth inhibition,[10]; [17],77% (active)
same,growth inhibition,[10]; [18],99% (active)
same,growth inhibition,[10]; at 50.0 µM,59.1%
same,growth inhibition,[11]; at 1.2 µM,-12%
same,growth inhibition,[11]; at 3.7 µM,4%
same,growth inhibition,[11]; at 11.0 µM,15%
same,growth inhibition,[11]; at 33.0 µM,36%
same,growth inhibition,[11]; at 100.0 µM,86% (active)
